PAFAH1B2 inh – PAFAH1B2 (human) inhibition. P68402. recombinant PAFAH1B2, FP-rhodamine activity probe, fluorescence polarization. inhibition, % at 3.39 µM. 340,000 compounds, 1.2% hits. AID 492953;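 active = inhibition above the mean of all tested compounds plus 3 SD, cut at about 24% in these data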;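 also: 0% = enzyme with DMSO and 100% = wells lacking PAFAH1B2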
Target sequence (P68402 whole entry, looked up): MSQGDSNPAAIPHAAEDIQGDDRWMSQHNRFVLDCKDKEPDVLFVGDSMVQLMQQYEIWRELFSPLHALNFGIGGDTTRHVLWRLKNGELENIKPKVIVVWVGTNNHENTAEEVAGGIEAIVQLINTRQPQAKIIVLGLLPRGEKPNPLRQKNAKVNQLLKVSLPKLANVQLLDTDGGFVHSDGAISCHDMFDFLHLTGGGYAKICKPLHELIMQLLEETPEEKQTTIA
PAFAH2 FP inh – inhibitors of human PAFAH2 | inhibition, % at 3.39 µM | 340,000 compounds, 0.99% hits | recombinant PAFAH2, FP-rhodamine activity probe, fluorescence polarization;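 active = inhibition above the mean over all tested compounds plus 3 SD, cut at about 30% in these data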;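 also: inhibitors block probe labeling of enzyme so polarization drops; 0% = enzyme with DMSO and 100% = wells lacking PAFAH2 protein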
pPAFAH inh – pPAFAH (human) enzyme inhibition; Q13093; recombinant pPAFAH, FP-rhodamine probe fluorescence polarization; inhibition, % at 3.39 µM; AID 463082; 330,000 compounds, 1.5% hits;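 active = inhibition above the mean inhibition across the screen plus 3 SD, cut at about 25% in these data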;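 also: inhibitors block binding of the rhodamine activity-based probe so polarization drops; 0% = enzyme with DMSO and 100% = wells lacking pPAFAH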
DSG3 Ab inh – inhibitors of pemphigus antibody binding to human desmoglein-3. 310,000 compounds, 0.48% hits. binding (percent of control), % at 10 µM. DSG3-coupled beads, scFv-anti-DSG3-GFP binding, flow cytometry; active compounds read low. P32926;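 active = binding more than 3 SD below its plate's average and above zero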;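 also: hits lower antibody fragment binding to DSG3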
PfM18AAP inh – blocks P. falciparum M18 aspartyl aminopeptidase. recombinant PfM18AAP, H-Glu-NHMec fluorogenic cleavage. inhibition, % at 7.35 µM. 290,000 compounds, 1.2% hits. AID 1822;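 active = inhibition above the campaign mean inhibition over all tested compounds plus 3 SD, cut at about 28% in these data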;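 also: 0% = plate median of test compound wells and 100% = 2 mM ZnCl2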
PAFAH1B3 inh – inhibitors of human PAFAH1B3 | 340,000 compounds, 0.28% hits | inhibition, % at 3.39 µM | recombinant PAFAH1B3, FP-rhodamine probe, fluorescence polarization | AID 492972;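 active = inhibition above the screen-wide average of all tested compounds plus 3 SD, cut at about 25% in these data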;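 also: 0% = enzyme with DMSO only and 100% = wells lacking PAFAH1B3 protein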
Target sequence (Q15102 whole entry, looked up): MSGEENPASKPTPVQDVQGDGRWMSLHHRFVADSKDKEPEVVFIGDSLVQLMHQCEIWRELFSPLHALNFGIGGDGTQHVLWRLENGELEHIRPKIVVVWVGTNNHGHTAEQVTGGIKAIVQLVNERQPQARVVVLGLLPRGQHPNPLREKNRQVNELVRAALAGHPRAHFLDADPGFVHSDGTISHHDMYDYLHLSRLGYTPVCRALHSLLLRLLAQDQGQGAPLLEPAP
Active calls of the source: *; / = no result shown; ! = not active in a repeat. In the library only some 3.8% were active in any assay of this set; here they are far more common.

SMILES	PAFAH1B2 inh	PAFAH2 FP inh	pPAFAH inh	DSG3 Ab inh	PfM18AAP inh	PAFAH1B3 inh
CCN(CC(=O)Nc1ccc(C#N)cc1)CC(=O)Nc1ccc2c(c1)OCCO2	/	/	/	102	/	/
Cc1cccc(NC(=O)COC(=O)CN2CCCCCC2=O)c1C	-4	1	2	123	/	-11
O=C(NNC(=O)c1ccccc1C(=O)O)c1ccc(S(=O)(=O)N2CCCCC2)cc1	7	10	/	/	-1	-7
CC(C)(C)c1ccc(S(=O)(=O)/N=C2\C=C(NS(=O)(=O)c3ccccc3)C(=O)c3ccccc32)cc1	41*	20	24	106	-3	-9
COc1ccc(C(N)=O)c(OCC(=O)Nc2cc(C)on2)c1	0	-7	-2	/	/	5
COC(=O)[C@H](Cc1ccccc1)NC(=O)NC(C)CCc1ccccc1 (stereo partly specified)	9	8	1	105	2	-5
Cc1ccc(SCC(=O)OCn2nnc3ccccc3c2=O)cc1C	6	-8	30*	132	0	6
CCN(CC)C(=O)C1=C(C)N(Cc2ccc(OC)cc2)C(=O)C(CC(=O)NC2CC2)C1 (stereo unspecified)	/	/	/	102	/	/
Oc1ccc(N=C/C=C/c2ccc(Br)cc2)cc1-c1nc2ccccc2s1	/	/	53*	/	-5	/
CC(C)=CCC1=C(OCC(=O)O)C(=O)c2ccccc2C1=O	17	35*	12	90	15	57*
CCN(CC)c1ccc(-c2nn3c(-c4ccccc4OC)nnc3s2)cc1	5	0	25*	92	0	-3
CCC1CCC/C1=N\NC(=O)c1cc(C)[nH]n1 (stereo unspecified)	3	6	34*	104	6	12
CC1CCN(S(=O)(=O)c2ccc(NC(=O)CN3C(=O)NC(C)(c4ccccc4)C3=O)cc2)CC1 (stereo unspecified)	9	-2	0	101	/	-3
COc1ccc(-c2nc(-c3ccccc3)c(-c3cc([N+](=O)[O-])ccc3C)[nH]2)cc1O	-4	5	10	106	-9	10
Cc1cc(Cl)ccc1N(CC(=O)N=Nc1c(O)[nH]c2ccccc12)S(C)(=O)=O	6	-4	-1	101	0	-4
Cc1cc(C)c(CNC(=O)c2cc(C3CC3)nc3c2cnn3C(C)C)c(=O)[nH]1	-5	-2	-1	103	/	6
Cc1cccc(Nc2nnc(SCC(O)=C(C#N)c3nc4ccccc4[nH]3)s2)c1	26*	4	/	91	/	10
C/C(N)=C(/C#N)C(=O)CSc1nnc(-c2ccc3c(c2)OCO3)o1	1	13	2	99	-5	13
O=C(CCC1CCCN(C(=O)c2ccc3c(c2)OCO3)C1)N1CCN(c2ccccn2)CC1 (stereo unspecified)	3	-3	27*	95	-5	5
O=C(CCc1c[nH]c2ccccc12)N1CCN(c2ccc(O)cc2)CC1	6	3	11	101	31*	-1
Cc1cc(C)cc(NC(=O)Nc2ccc(-n3ccc(C(F)(F)F)n3)cc2)c1	49*	2	-24	/	-2	7
COc1ccc(S(=O)(=O)N2CCOCC2)cc1NC(=O)c1ccc(SC)cc1OC	/	/	/	100	/	/
CCOc1ccc(NS(=O)(=O)c2ccc(OC)c(NC(=O)c3ccc4c(c3)OCCO4)c2)cc1	-5	-11	27*	111	-9	-3
Cc1onc(-c2ccccc2)c1C(=O)N(C)CC(=O)Nc1ccc(F)c(F)c1F	5	14	6	100	/	5
COc1cc(/C=C2\SC(=S)N(c3cccnc3)C2=O)ccc1O	-30	-71	-26	68*	2	-40
SMILES	PAFAH1B2 inh	PAFAH2 FP inh	pPAFAH inh	DSG3 Ab inh	PfM18AAP inh	PAFAH1B3 inh
Cc1nn(C)c(C(=O)NN)c1Cl	/	/	2	105	-4	/
O=C(COC(=O)C1=COCCO1)Nc1c(F)cccc1F	1	9	-2	107	/	2
O=C(Cc1ccc(F)cc1)c1ccc(O)cc1O	25*	6	6	100	16	2
CSc1nc2nccc(-c3ccc4c(c3)OCO4)n2n1	1	-5	1	104*	4	5
CC1(C)CC(NC(=O)C(=O)NCCc2ccc(Cl)cc2)CC(C)(C)N1	7	1	-3	104	0	4
CCN1CCN(CCNC(=O)c2ccc(/C=C3\Sc4ccccc4N(Cc4ccccc4F)C3=O)cc2)CC1	2	0	25*	96	-2	5
COC(CN(C)C(=O)C1CCC(CNS(=O)(=O)c2ccc(C)cc2)CC1)OC (stereo unspecified)	6	-1	25*	104	-4	-1
CC1CCCC(NC(=O)c2cccc(S(=O)(=O)N3CCOCC3)c2)C1C (stereo unspecified)	/	/	/	99	/	/
CC(c1ccon1)N(C)Cc1cn(C)nc1-c1cccc(Cl)c1 (stereo unspecified)	3	-5	4	85	-1	-2
Cc1nc2ccc(S(=O)(=O)NCC(=O)NCc3ccc(Cl)cc3)cc2s1	25*	3	-2	100	-3	2
C=CCSc1nc(=O)n2ccc(C)cc2n1	-3	15	27*	89	-1	3
CCCCN=CC1=C(O)CC(c2ccccc2)CC1=O (stereo unspecified)	2	2	4	111	-16	4
Cc1cc(C)c(S(=O)(=O)NCc2nc3nc(C)cc(C)n3n2)c(C)c1	4	1	3	109	-7	-3
COc1cc(C(C)=O)ccc1COc1ccc(C(=O)O)cc1OC	6	3	-4	97	7	-1
Cc1nc2c(C(=O)NCc3ccccc3Cl)c[nH]n2c(=O)c1Cl	-3	29	32*	102	0	1
CS(=O)(=O)N(CC(=O)NCCSc1ccc(Cl)cc1)c1ccc2c(c1)OCO2	25*	8	0	102	-6	2
CCCN1C(=O)/C(=c2\sc3nc(=O)c(Cc4ccc(C)cc4)nn3c2=O)c2ccccc21	5	8	9	68*	-30	1
Cc1ccccc1CS(=O)(=O)CCC(=O)N1CCN(c2ccc(N3CCOCC3)nn2)CC1	0	24	27*	102	1	0
Cc1cc2ncc(-c3ccc(Cl)cc3)c(N)n2n1	4	-2	3	99	-6	2
CCCCCCCCOc1ccc(C2OC34CCCCC3C(C#N)(C#N)C2(C#N)C(=N)O4)cc1 (stereo unspecified)	27*	34*	30*	108	-9	22
COc1ccc([N+](=O)[O-])cc1N(CC(=O)NCCSc1ccc(C)cc1)S(C)(=O)=O	31*	8	-7	107	0	4
O=C(NCCC1=CCCCC1)C(=O)NCC1OCCCN1S(=O)(=O)c1ccc(F)cc1 (stereo unspecified)	16	3	7	91	5	-3
CN1CCN(S(=O)(=O)c2ccc(Cl)cc2)CC1	25*!	-1	-9	89	-14	11
CCN(CC)S(=O)(=O)c1cc(C(=O)OCC(=O)NC2CCCc3ccccc32)ccc1C (stereo unspecified)	1	67*	27*	105	-1	7

Assay outcomes as filed in PubChem.
